According to the supplement of paper PMC10338343:
± gives the standard deviation.

Tests used:
[1] = tested on: MILI (PIWIL2) piRISC loaded with piRNA #1 (26 nt); assay: pre-steady-state target cleavage rate (min^-1); guide: piRNA #1 5'p-UGAGGUAGUAGGUUGUAUAGUAUCCA; higher = faster piRNA-guided slicing of the target; conditions: auxiliary factor: 500 nM mouse GTSF1;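 also: 1 nM active piRISC with 0.1 nM target library at 33 °C single turnover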
In short: (§1)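 A transcribed, DNA-blocked target RNA library […] was incubated at 33 °C for 0–8 or 0–960 min with 1 nM active affinity-purified piRISC carrying one synthetic guide, in HEPES–potassium acetate buffer with or without 500 nM GTSF1 partner protein. Uncleaved targets were then sequenced and normalised to depth and to weakly complementary targets. Data from three trials were pooled, with k3 capped at 0.0001 min^-1, and a burst-and-steady-state fit yielded the pre-steady-state cleavage rate.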

[2] = tested on: EfPiwi piRISC loaded with piRNA #1 (26 nt); assay: pre-steady-state target cleavage rate (min^-1); auxiliary factor: 500 nM Ephydatia muelleri Gtsf1; guide: piRNA #1 5'p-UGAGGUAGUAGGUUGUAUAGUAUCCA; MIWI and MILI are mouse PIWI proteins and EfPiwi is from a freshwater sponge; tags in brackets are library labels; higher = faster piRNA-guided slicing of the target
In short: as §1

| Sequence | pre-steady-state target cleavage rate [1] | pre-steady-state target cleavage rate [2] |
| --- | --- | --- |
| GGAGACCUAUGUAUACAACCUACAACCACA | 0.0115 ± 0.0032 | < 0.0001 |
| GGAGACCUUACCAUACAACCUACUACCUCA | 0.134 ± 0.02 | 0.0112 ± 0.0056 |
| GGAGUGGAUACUAUACAAGCUACUACCACA | 0.133 ± 0.012 | 0.0039 ± 0.0017 |
| GGAGACCAUACUAUACAACGUACUAGCUCA | 0.00786 ± 0.0034 | 0.00358 ± 0.0035 |
| GGAGAGGAUACAAUACAUCCUACUACCUCA | 0.239 ± 0.021 | 0.00771 ± 0.0035 |
| GGAGUGGUUACUAUACAACCUACUUCCUCA | 0.0036 ± 0.002 | 0.0027 ± 0.0013 |
| GGAGACCAUUCUAUACAACCUAGUACCUCA | 0.0977 ± 0.022 | 0.00433 ± 0.0024 |
| GGAGAGGAUACAAUACAACCUAGUACCUCA | 0.0411 ± 0.0087 | 0.00263 ± 0.0018 |
| GGAGACCUUACUAUACAACCUACUACCACA | 0.18 ± 0.018 | 0.00339 ± 0.0016 |
| GGAGACCUAUCUAUACAACCUACUAUCUCA | 0.0794 ± 0.013 | 0.00591 ± 0.004 |
| GGAGACGUUACUAUACAUCCUACUACCUCA | 0.293 ± 0.018 | 0.00676 ± 0.003 |
| GGAGUGGAUACUAUUCAACCUACAACCUCA | 0.0706 ± 0.01 | 0.00255 ± 0.0022 |
| GGAGAGGGAUACUAUACAACCUACUACCUCA | 0.237 ± 0.015 | 0.0946 ± 0.037 |
| GGAGACGAUACUAUACAACGUACUACCUGA | 0.0157 ± 0.0045 | 0.0041 ± 0.0012 |
| GGAGACCUUACUAUACAACCUACUACCUUCA | 0.16 ± 0.015 | 0.0532 ± 0.019 |
| GGAGUGGAUACUAUACAGCCUACUACCUCA | 0.147 ± 0.0093 | 0.216 ± 0.073 |
| GGAGACCAUACUAUACAACCUACUAGCACA | 0.0527 ± 0.018 | 0.00447 ± 0.0023 |
| GGAGACGAUACUAUACUACCUACUACGUCA | 0.138 ± 0.019 | 0.00262 ± 0.0017 |
| GGAGUGGAUACUUAUACAACCUACUACCUCA | 0.133 ± 0.0093 | 0.093 ± 0.034 |
| GGAGAGCAUUCUAUACAACCUACUACCUCA | 0.156 ± 0.013 | 0.0192 ± 0.01 |
| GGAGACCAUACUAUACAUCCUACUACGUCA | 0.158 ± 0.027 | 0.00585 ± 0.0034 |
| GGAGAGGAUACUAAACAUCCUACUACCUCA | 0.276 ± 0.022 | 0.00524 ± 0.0024 |
| GGAGACCAUAGUAUACAACCUACUAGCUCA | 0.0143 ± 0.0053 | 0.00326 ± 0.0032 |

| Sequence | pre-steady-state target cleavage rate [1] | pre-steady-state target cleavage rate [2] |
| --- | --- | --- |
| GGAGACGAAACUAUACAACCUAGUACCUCA | 0.0663 ± 0.021 | 0.0035 ± 0.0025 |
| GGAGACCUUACUAUACAACCAACUACCUCA | 0.00455 ± 0.0024 | 0.00528 ± 0.003 |
| GGAGUGGAUACUAUACAACCAACUACCUCA | 0.00575 ± 0.0022 | 0.00568 ± 0.002 |
| GGAGACGAUACUAUACAACGUACUUCCUCA | 0.0234 ± 0.0059 | 0.00359 ± 0.0013 |
| GGAGAGGUUACUAUACAUCCUACUACCUCA | 0.191 ± 0.016 | 0.00567 ± 0.0029 |
| GGAGAGGAUACUAUACAACCUACUAACUCA | 0.0462 ± 0.014 | 0.00561 ± 0.0029 |
| GGAGACGAUACUAUACAACCUACUACCCCA | 0.144 ± 0.025 | 0.00536 ± 0.0014 |
| GGAGAGGAUACUAUACAUCCUACUACGUCA | 0.00995 ± 0.003 | 0.00405 ± 0.0018 |
| GGAGACGUUACUAUACAACCUACUACCACA | 0.191 ± 0.016 | 0.00242 ± 0.0022 |
| GGAGUGGUAACUAUACAACCUACUACCUCA | 0.141 ± 0.016 | 0.0157 ± 0.0069 |
| GGAGACCUAACUAUACAACCUACUACCUUCA | 0.14 ± 0.028 | 0.0285 ± 0.011 |
| GGAGACCUUACAUAUACAACCUACUACCUCA | 0.0595 ± 0.012 | 0.00546 ± 0.0041 |
| GGAGAGGUUACUAUACAAGCUACUACCUCA | 0.0739 ± 0.012 | 0.0046 ± 0.0021 |
| GGAGACCAUACUCUACAACCUACUACCUCA | 0.161 ± 0.018 | 0.00922 ± 0.0037 |
| GGAGACGAUACUAUACAAGCUACUACCUCA | 0.269 ± 0.016 | 0.00854 ± 0.0028 |
| GGAGUGGAUACUAUAGAAGCUACUACCUCA | 0.19 ± 0.011 | 0.00277 ± 0.0019 |
| GGAGAGGAAACUAUACAACCUACUACCACA | 0.155 ± 0.03 | 0.00262 ± 0.0018 |
| GGAGAGGAUACAAUACAACCUACUACCACA | 0.146 ± 0.015 | 0.00265 ± 0.0022 |
| GGAGAGGAUACAUUACAACCUACUACCUCA | 0.148 ± 0.012 | 0.007 ± 0.0035 |
| GGAGACGACUACUAUACAACCUACUACCUCA | 0.204 ± 0.017 | 0.01 ± 0.0046 |
| GGAGACCUAUCUAUGACAACCUACUACCUCA | 0.0545 ± 0.0096 | 0.00594 ± 0.0037 |
| GGAGAGGAUACUCUACAACCUACUACCUCA | 0.204 ± 0.013 | 0.00431 ± 0.0033 |
| GGAGACCAAACUAUACAUCCUACUACCUCA | 0.168 ± 0.034 | 0.0348 ± 0.013 |
